In ChEMBL document CHEMBL1157539, “Thousands of chemical starting points for antimalarial lead identification” (Nature, 2010) one finds Inhibition data, which are given here for 63 compounds.

The structures appear in SMILES notation.

Common to all, as to type: functional
For assay [1], the system named is Plasmodium falciparum. Nature of the assay: GSK_TCMDC: Inhibition of Plasmodium falciparum 3D7 in whole red blood cells, using parasite LDH activity as an index of growth. Test compounds present at 2uM.
Assay [2] deals with Plasmodium falciparum. Briefly: GSK_TCMDC: Inhibition of Plasmodium falciparum Dd2 in whole red blood cells, using parasite LDH activity as an index of growth. Test compounds present at 2uM.
Another assay has as its system HepG2. Nature of the assay: GSK_TCMDC: Percent inhibition of human HepG2 cell line. Test compounds present at 10uM.

By Inhibition is commonly meant how much of the control response was suppressed. A higher Inhibition goes with a response far below the control. Consider `COc1cccc(-c2ccc3c(-c4cccc(S(C)(=O)=O)c4)cnc(N)c3c2)c1`, for which the Inhibition with Plasmodium falciparum [1] came out at 96%; with Plasmodium falciparum [2], 21%; in the assay with HepG2 it was 45%.
The corresponding values for `CCn1cc2c3c(cc(C(=O)N[C@@H](Cc4ccccc4)[C@H](O)CNC4CCOCC4)cc31)N(C)S(=O)(=O)CC2` are 98%, 98% and 0%.
For `O=C(/C=C/c1ccc(Cl)c(Cl)c1)NCCCCCN1CCC(NC(=S)Nc2ccc(Cl)cc2Cl)CC1`, the Inhibition in the assay with Plasmodium falciparum [1] was 99%; with Plasmodium falciparum [2], 47%; in the assay on HepG2, 53%.
For the compound `Cc1ccc2[nH]c(C)cc(=NN=Cc3ccccc3Cl)c2c1`, the values for the Inhibition in the assay on Plasmodium falciparum [1], with Plasmodium falciparum [2] and with HepG2 were 100%, 62% and 6%, respectively.
In the case of `COc1ccc(Cl)cc1NC(=O)CN(C)C(=O)c1cnn(-c2ccccc2)n1`, the figures for the Inhibition in the assay on Plasmodium falciparum [1], in the assay with Plasmodium falciparum [2] and in the assay on HepG2 were 100%, 99% and 0%, respectively.
On the same counts, the results for `COc1cc(CNCCCCCCNCc2cc(OC)c(OC)c3ccccc23)c2ccccc2c1OC.CS(=O)(=O)O` are 100%, 100% and 100%.
The corresponding values for `COc1ccccc1NC(=O)Nc1cccc(-c2ccc(-c3nc4cc(C(F)(F)F)ccc4[nH]3)cc2)c1` are 100%, 76% and 28%.
The corresponding values for `O=C(C=Cc1ccc(Br)cc1)N1CCC(CCN2CCC(c3c[nH]c4ccccc34)CC2)CC1` are 98%, 24% and 47%.
On to `O=C1Nc2ccc3ncccc3c2/C1=C/Nc1ccc(Cn2ccnc2)cc1`, for which the Inhibition in the assay with Plasmodium falciparum [1] is 100%; in the assay with Plasmodium falciparum [2], 85%; with HepG2 it was 33%.
The corresponding values for `CCn1c(Cc2ccccc2)nnc1SCC(=O)N1c2ccccc2Sc2ccccc21` are 99%, 96% and 0%.
In the case of `O=C(O)C(F)(F)F.Oc1ccc(CCNc2nc(NCc3ccccc3Oc3ccc(C(F)(F)F)cc3)nc(N3CCNCC3)n2)cc1`, the Inhibition in the assay with Plasmodium falciparum [1] is given as 86%; in the assay with Plasmodium falciparum [2] it was 2%; in the assay on HepG2 it was 26%.
Turning to `CCOC(=O)C1=C(C)NC2=C(C(=O)C(C(=O)OC)C(C)C2)C1c1cc(Br)c(OCC)c(OC)c1` (centres undefined), the Inhibition with Plasmodium falciparum [1] was 100%; with Plasmodium falciparum [2], 99%; with HepG2 it was 8%.
The corresponding values for `CCc1ccc(-n2cc(C(=O)c3cc(Br)ccc3O)cc(C#N)c2=O)cc1` are 97%, 30% and 9%.
The corresponding values for `CN(C)CCOc1ccc(-c2cc(-c3ccc(Cl)c(O)c3)c(-c3ccncc3)o2)cc1.Cl` are 100%, 99% and 39%.
The corresponding values for `CN(C)CCCc1cc2c(cc1Cl)CCN2C(=O)Nc1ccc(-c2ccncc2)c2ccccc12` are 94%, 0% and 4%.
Take `O=C(/C=C/c1ccc(Cl)c(Cl)c1)NCCCCCN1CCC(NC(=O)Nc2cccc(F)c2)CC1`: the figures for the Inhibition in the assay with Plasmodium falciparum [1], in the assay with Plasmodium falciparum [2] and in the assay with HepG2 were 100%, 6% and 30%, respectively.
On the same counts, the results for `O=C(Nc1ccc(Cl)c(Cl)c1)N1CCC(NCc2cccc([N+](=O)[O-])c2)CC1.O=C(O)C(F)(F)F` are 97%, 12% and 8%.
The corresponding values for `CCC(C)c1ccc(NC(=O)Nc2ccc(Cn3ncc(N4CCCNCC4)c(Cl)c3=O)cc2)cc1.O=C(O)C(F)(F)F` (centres undefined) are 83%, 31% and 0%.
Turning to `CCN1CCCC(Nc2ccnc3cc4ccccc4cc23)C1` (centres undefined), the values for the Inhibition with Plasmodium falciparum [1], in the assay on Plasmodium falciparum [2] and in the assay on HepG2 were 100%, 100% and 38%, respectively.
For the compound `O=C(CSc1nccn1Cc1ccco1)Nc1cc(C(F)(F)F)ccc1Cl`, the figures for the Inhibition with Plasmodium falciparum [1], with Plasmodium falciparum [2] and with HepG2 were 91%, 66% and 9%, respectively.
With `COc1cc(Nc2ncc3c(C)nc(-c4cccc(Nc5ccc(CN6CCS(=O)(=O)CC6)cc5)c4)n3n2)cc(OC)c1OC`, the Inhibition turned out to be 90% in the assay with Plasmodium falciparum [1], 79% with Plasmodium falciparum [2] and 2% in the assay on HepG2.
On the same counts, the results for `CCN(CC)CCOc1ccc(N(Cc2ccc(C(C)(C)C)cc2)C(=O)c2ccc(Cc3ccccc3)cc2)cc1OC.Cl` are 99%, 73% and 5%.
`O=C(/C=C/c1ccc(Cl)c(Cl)c1)NCCCCCN1CCCN(C(=O)Nc2ccc(F)c(Cl)c2)CC1`: the Inhibition is given as 95% with Plasmodium falciparum [1], 0% with Plasmodium falciparum [2] and 31% in the assay on HepG2.
On the same counts, the results for `COc1cc2nc(Nc3ccc4c(cnn4Cc4ccccc4)c3)nc(Nc3ccc4c(cnn4Cc4ccccc4)c3)c2cc1OC` are 99%, 100% and 4%.
As for `CCOc1ncccc1CN1CCC(N2CCc3cc(NC(=O)c4cc(C)on4)ccc32)C1` (centres undefined), the Inhibition with Plasmodium falciparum [1] turned out to be 89%; in the assay on Plasmodium falciparum [2] it was 96%; with HepG2, 0%.
With `C#Cc1cccc(NC(=O)[C@H](CC2CCCCC2)Nc2ccc(C#N)c3ccccc23)c1.O=C(O)C(F)(F)F`, the Inhibition in the assay with Plasmodium falciparum [1] was determined as 100%; in the assay on Plasmodium falciparum [2], 99%; in the assay on HepG2, 48%.
On the same counts, the results for `N#Cc1ccc(-c2cnc3ccc(NCc4ccc(S(N)(=O)=O)cc4)nn23)cc1` are 98%, 100% and 7%.
As for `CCOc1ccc(-c2nonc2NC(=O)c2ccc(Cl)cc2)cc1OCC`, the Inhibition in the assay on Plasmodium falciparum [1] came to 94%; in the assay on Plasmodium falciparum [2], 47%; in the assay with HepG2, 28%.
Turning to `CN(C)S(=O)(=O)c1ccc(N2C(=O)C3C(C2=O)C2(c4ccccc4)C(=O)C3(c3ccccc3)C(c3ccccc3)=C2c2ccccc2)cc1` (centres undefined), the Inhibition in the assay on Plasmodium falciparum [1] is 92%; with Plasmodium falciparum [2], 63%; in the assay on HepG2, 0%.
The corresponding values for `COc1cc(NCC(O)CNc2cc(Cl)nc3ccccc23)nc2ccccc12` (centres undefined) are 99%, 99% and 17%.
On the same counts, the results for `CCN(CC)c1ccc(C(c2ccc(N(CC)CC)cc2)c2cccc([N+](=O)[O-])c2)cc1` are 91%, 68% and 39%.
As to `Cc1ccc(NC(=O)c2cc(S(=O)(=O)NC(C)(C)C)ccc2C)nc1`, the Inhibition turned out to be 86% with Plasmodium falciparum [1], 80% in the assay on Plasmodium falciparum [2] and 0% with HepG2.
On the same counts, the results for `CC(=O)c1ccc2nc[nH]c(=O)c2c1` are 96%, 99% and 79%.
On the same counts, the results for `CCCc1cc(OC)c(C[C@H]2c3cc(O)c(Cl)cc3CCN2C)cc1OC.Cl` are 97%, 98% and 0%.
As to `O=C(Nc1cccc(-c2cccc(-c3nc4ccccc4[nH]3)c2)c1)c1ccncc1`, the results for the Inhibition with Plasmodium falciparum [1], in the assay with Plasmodium falciparum [2] and in the assay on HepG2 were 99%, 38% and 27%, respectively.
In the case of `CC(=O)Nc1ccc(CCNC(C)Cc2ccc(C(=O)Nc3ccc(CC(C)NCCc4cccc(Cl)c4)cc3)cc2)cc1.Cl` (centres undefined), the Inhibition in the assay on Plasmodium falciparum [1] was found to be 100%; in the assay on Plasmodium falciparum [2], 84%; in the assay on HepG2, 50%.
For `CCOc1cc(C=NNc2nc(C)cc(-n3nc(C)cc3C)n2)ccc1O`, the Inhibition worked out at 93% with Plasmodium falciparum [1], 52% in the assay on Plasmodium falciparum [2] and 46% in the assay on HepG2.
The corresponding values for `CC(C)(C)CC(C)(C)c1ccc(O)c(C(=O)Nc2cccc([N+](=O)[O-])c2)c1` are 95%, 97% and 49%.
`CC1CCC2(CC1)NC(N)=NC(=N)N2OCCCCCCCCO` (centres undefined): the Inhibition came to 96% in the assay with Plasmodium falciparum [1], 87% in the assay on Plasmodium falciparum [2] and 2% in the assay with HepG2.
The corresponding values for `O=C(Nc1cccc(-c2cccc(-c3nc4cc(F)ccc4[nH]3)c2)c1)c1ccoc1` are 98%, 35% and 36%.
On the same counts, the results for `CC1(C)NC(N)=NC(=N)N1OCc1cc(Cl)cc2c1OCOC2.Cl` are 95%, 64% and 65%.
For `CCCC(C)NC(=O)C(N)Cc1cccc(I)c1.O=C(O)C(F)(F)F` (centres undefined), the Inhibition came out at 95% with Plasmodium falciparum [1], 65% with Plasmodium falciparum [2] and 11% with HepG2.
With `Cc1cc(Nc2ccccc2)nc(Nc2ccccc2)n1`, the Inhibition in the assay on Plasmodium falciparum [1] is given as 96%; in the assay with Plasmodium falciparum [2] it was 74%; in the assay with HepG2 it was 0%.
The corresponding values for `Nc1ncc(-c2cn[nH]c2)cc1-c1nc2ccc(Cl)cc2[nH]1` are 100%, 100% and 46%.
On the same counts, the results for `N#Cc1ccc(CN2CCC(Oc3ccc(NC(=O)c4ccsc4)cc3Cl)C2)cc1.O=C(O)C(F)(F)F` (centres undefined) are 88%, 79% and 29%.
`CN(C)CCNCc1ccc(-c2ccc(-c3nc4cc(F)ccc4[nH]3)cc2)cc1.O=C(O)C(F)(F)F`: the Inhibition in the assay with Plasmodium falciparum [1] is recorded as 100%; in the assay on Plasmodium falciparum [2], 99%; in the assay with HepG2, 8%.
Consider `CC(C)CCNC(=O)[C@@H]1[C@H]2C(=O)N(C3CCCCC3)C(=O)[C@H]2[C@H]2C=C[C@@H]3C(c4ccc(C(C)(C)C)cc4)=NO[C@@H]3N21`, for which the Inhibition with Plasmodium falciparum [1] stood at 96%; with Plasmodium falciparum [2], 48%; in the assay with HepG2, 0%.
The corresponding values for `CC(C)C[C@H](NC(=O)c1ccc(F)cc1)C(=O)N[C@H](/C=N/NC(=O)c1ccccc1)CCc1ccccc1` are 92%, 61% and 1%.
Take `COc1cc2nc(NCCCOC(C)C)n3nc(-c4ccccc4)nc3c2cc1OC`: the Inhibition in the assay with Plasmodium falciparum [1] stood at 94%; with Plasmodium falciparum [2], 97%; in the assay with HepG2, 0%.
Regarding `CCC1CN2CCc3cc(OC)c(OC)cc3C2CC1CC1NCCc2cc(OC)c(OC)cc21.Cl` (centres undefined), the Inhibition in the assay with Plasmodium falciparum [1] is 100%; in the assay with Plasmodium falciparum [2] it was 98%; in the assay with HepG2, 42%.
The corresponding values for `O=C(N/C=N/c1cc([N+](=O)[O-])c(-c2cccnc2)n1-c1ccc(O)cc1)c1ccccc1` are 100%, 62% and 17%.
Regarding `O=C1c2cc(I)ccc2SC1c1ccccc1` (centres undefined), the Inhibition came out at 96% with Plasmodium falciparum [1], 98% with Plasmodium falciparum [2] and 0% with HepG2.
On the same counts, the results for `CCN(CCCN1CCCCC1)c1cc(C)nc(Nc2cc(Cl)ccc2C)n1.O=C(O)C(F)(F)F` are 99%, 37% and 36%.
The corresponding values for `CCC(C)CN1CCN(c2cc(NC(=O)c3cccs3)ccn2)C(C)C1.O=C(O)C(F)(F)F` (centres undefined) are 88%, 72% and 5%.
On the same counts, the results for `COc1ccc(CNC(=O)c2cnc3c(O)cccc3c2Nc2cccc(NC(=O)c3ccc(F)cc3)c2)cc1.O=C(O)C(F)(F)F` are 91%, 65% and 50%.
For the compound `CC[C@H](C)CNC(=O)c1ccnc(-c2ccc(CNC3Cc4ccccc4C3)cc2)c1.O=C(O)C(F)(F)F`, the Inhibition with Plasmodium falciparum [1] turned out to be 100%; in the assay with Plasmodium falciparum [2], 87%; in the assay on HepG2, 18%.
On the same counts, the results for `COc1ccc(-c2cccc(NC(=O)c3ccc(C#N)cc3)c2)cc1CNC(C)C.O=C(O)C(F)(F)F` are 100%, 14% and 25%.
Take `CCc1nonc1NC(=O)c1oc2c(C)c(C)ccc2c1C`: the Inhibition came out at 89% with Plasmodium falciparum [1], 64% in the assay with Plasmodium falciparum [2] and 1% with HepG2.
Take `N#Cc1cccc(Nc2nccc(NCC(O)c3ccc(C(F)(F)F)cc3)n2)c1` (centres undefined): the Inhibition in the assay on Plasmodium falciparum [1] stood at 100%; in the assay with Plasmodium falciparum [2] it was 98%; in the assay on HepG2, 23%.
Turning to `COc1cc2nc(NC3CCN(Cc4ccccc4)CC3)nc(N)c2cc1OC`, the Inhibition in the assay on Plasmodium falciparum [1] came to 100%; in the assay with Plasmodium falciparum [2], 30%; in the assay on HepG2, 27%.
For the compound `COc1cc2c(cc1O)[C@@H]1[C@H](O)[C@@H](O)C=C3CCN(C2)[C@H]31` [PSEUDOLYCORINE], the Inhibition stood at 90% with Plasmodium falciparum [1], 31% in the assay on Plasmodium falciparum [2] and 18% in the assay on HepG2.
The corresponding values for `CCn1c(-c2nonc2N)nc2c(-c3cccc(NC(=O)Nc4ccc(C(F)(F)F)cc4)c3)ncc(OCCCN)c21.O=C(O)C(F)(F)F` are 94%, 63% and 36%.
On the same counts, the results for `COc1cc(NC(=O)c2cccs2)c(OC)cc1NC(=O)Nc1cccc(Cl)c1` are 83%, 10% and 5%.
